# PubChem BioAssay (EPA / NIEHS)
# Active and inactive are the calls of the source. How the source made its calls: active means hit-call score of the fitted dose curve at least 0.9, where 1 is the maximum; inconclusive means response in the unintended direction; inactive means score below 0.9.
# Assay: LTEA_HepaRG_LDH_cytotoxicity: Cytotoxicity Assessment in the Life Technologies and Expression Analysis (LTEA) Assay (AID 2283563)
# Description: LTEA_HepaRG is a cell based, multiplexed-readout assay that uses HepaRG, a human liver cell line, with measurements taken at 48 hours after chemical dosing on a 96-well plate.LTEA_HepaRG_LDH_cytotoxicity is one of 102 assay component(s) measured in the LTEA HepaRG cell culture assay. It is a marker of cell viability / cytotoxicity.Data from the assay component LTEA_HepaRG_LDH_cytotoxicity was analyzed into 1 endpoint. This assay endpoint, LTEA_HepaRG_LDH_cytotoxicity, was analyzed in the positive fitting direction relative to DMSO as the negative control and baseline of activity. Using a type of inducible reporter, measures of mRNA induction for loss-of-signal activity can be used to understand cell death. To generalize the intended target to other relatable targets, this assay endpoint is annotated to the cell cycle intended target family, where the subfamily is proliferation.
# A total of 1060 chemcials from the ToxCast library were tested in eight-point concentration-response experiments. Cell culture and cytotoxicity assays were conducted at Thermo Fisher Scientific's Custom Services facility (Madison, WI). A single lot of human HepaRG cells (Thermo Fisher Scientific, Frederick, MD) was used for the cell culture experiments. 96-well format collagen type I coated plates of human HepaRG cells were prepared using established methods. Briefly, cryopreserved HepaRG cells were thawed, plated at a density of approximately 100,000 cells/well in HepaRG Thaw, Plate, and General Purpose media (HPRG770, Thermo Fisher Scientific), and incubated for 48 hours. 0.5% DMSO was selected as vehicle control to balance the requisite need of DMSO in HepaRG cultures to maintain differentiation (for example, baseline metabolism, proportions of hepatocytes vs. cholangiocytes), while enabling further hepatic receptor pathway activation (for example, PXR and CAR) in response to chemical exposure. 48 hours after plating, the culture medium was replaced with HepaRG Serum-Free Incudtion Media. Cells were exposed to each test chemical in duplicate and maintained in CO2 incubators for another 48 hours. Chemical plates were thawed to room temperature and 200x concentrations of treatment groups were prepared. 8-point conentration-reponse curves were made with the highest exposure at 100 uM, followed by half-log dilutions, all in 0.5% DMSO. Each test plate contained variouse controls, induction positive controls (1mM phenobarbital), cytotoxicity positive controls ([…] aflatoxin B1), vehicle controls (0.5% DMSO), and total lysis controls (0.5% DMSO). Cell morphology images were taken using an Essen IncuCyte FLR automated microscope, with six 96-well plates imaged in about 24 minutes. Images were captured and exported and JPEG files. Spent culture media was transfered to black-well plates for the LDH assay, and remaining media was sorted at -80 C for later use. Cells were treated with RLT buffer and frozen until shipped for gene expression analysis. Total RNA was isolated from the cell suspension in 75 uL of Buffer RLT (Qiagen, Germantown, MD 20874) by Quintiles/Expression Analysis (Durham, NC) using a custom isolation procedure. Total RNA from each plate well was transferred to a preamplification plate. Fluidigm's 96.96 Dynamic ArrayTM (Fluidigm, Amsterdam, the Netherlands) technology was used for gene expression analyses by quantitative reverse transcription polymerase chain reaction (qRT-PCR, performed by Quintiles/Expression Analysis, Durham, NC)89. Standard TaqManTM Assays (Applied Biosystems/ThermoFisher Scientific, Foster City, CA) were used to assess the expression of 93 genes selected based on their selectivity and sensitivity to important hepatic receptors known to be modulated by environmental chemicals; importance in human hepatocyte functionality; and hepatotoxicity. […]
SMILES,outcome,AC50
CNCc1ccc(NC(=O)c2c[nH]c3c2C(=O)CCC3)cc1,inactive,
O=C(O)c1cccc(N(Cc2cccnc2)c2ccc(OC(F)F)c(OC(F)F)c2)c1,inactive,
CCc1cc(SCc2sc(-c3ccc(C(F)(F)F)cc3)nc2CN2CCN(c3ccc(OC)cc3)CC2)ccc1OCC(=O)O,,16.2 µM (active)
C1=CCCC=CCCC=CCC1,inactive,
Nc1ccc(Nc2ccccc2)cc1,inactive,
C=CC(=C)CCC=C(C)C,inactive,
COc1ccc(/C=C/S(=O)(=O)NC(=O)c2ccc(C)cc2Cl)cc1,inactive,
Nc1cccc(N)c1,inactive,
CC1=CC(=O)CC(C)(C)C1,inactive,
O=C(NS(=O)(=O)/C=C/c1ccccc1)c1ccc(F)cc1Cl,inactive,
CC(C)=CCC/C(C)=C\CO,inactive,
CC(C)=CCC/C(C)=C/CO,inactive,
O=C(O)c1cc(N=Nc2ccc(S(=O)(=O)Nc3ccccn3)cc2)ccc1O,inactive,
C[C@](N)(Cc1ccc(O)c(O)c1)C(=O)O,inactive,
O=C1CCC(N2C(=O)c3ccccc3C2=O)C(=O)N1 (stereo not given),inactive,
Nc1nc2ncc(CNc3ccc(C(=O)N[C@@H](CCC(=O)O)C(=O)O)cc3)nc2c(=O)[nH]1,inactive,
COc1ccc(-n2nc(C(F)F)cc2-c2ccc(S(C)=O)cc2)cc1 (stereo not given),inactive,
CCCCC(CC)COC(=O)c1ccc(C(=O)OCC(CC)CCCC)cc1 (stereo not given),inactive,
CC(C)CCCCCCOC(=O)c1ccc(C(=O)OCCCCCCC(C)C)c(C(=O)OCCCCCCC(C)C)c1,inactive,
Cn1cnc([N+](=O)[O-])c1Sc1ncnc2nc[nH]c12,inactive,

SMILES,outcome,AC50
CC[C@H](C)C(=O)O[C@H]1C[C@@H](C)C=C2C=C[C@H](C)[C@H](CC[C@@H]3C[C@@H](O)CC(=O)O3)[C@H]21,inactive,
CCC(C)(C)C(=O)O[C@H]1C[C@@H](C)C=C2C=C[C@H](C)[C@H](CC[C@@H]3C[C@@H](O)CC(=O)O3)[C@H]21,inactive,
O=P(OC(CCl)CCl)(OC(CCl)CCl)OC(CCl)CCl,inactive,
O=C(O)CCN(C1(C(=O)NO)CCCC1)S(=O)(=O)c1ccc(Oc2ccc(F)cc2)cc1,inactive,
Cc1ccc(S(=O)(=O)O)cc1C,inactive,
O=C(CCCCCCCCc1cccnc1)N1CCC(C=C(c2ccccc2)c2ccccc2)CC1,,36.8 µM (active)
CC(C)CCO,inactive,
Cc1ccc(C)c(O)c1,inactive,
On1ccccc1=S,inactive,
COc1ccc2sc(C(=O)Nc3nnn[nH]3)c(OC(C)C)c2c1,inactive,
Fc1ccccc1[C@@H](F)COC1CCC(Nc2ncnc3[nH]ncc23)CC1 (stereo not given in full),inactive,
COC(=O)c1c(Cl)c(Cl)c(C(=O)OC)c(Cl)c1Cl,inactive,
C=CCCCCCCCCC(=O)O,inactive,
CCOCCO,inactive,
CC(=O)OCCC(C)C,inactive,
O=C(O)c1cccc(Oc2ccccc2)c1,inactive,
CC(C)(O)c1coc(S(=O)(=O)NC(=O)Nc2c3c(cc4c2CCC4)CCC3)c1,inactive,
CC/C(=C\C(=N/O)C(N)=O)C(C)[N+](=O)[O-] (stereo not given),inactive,
O=C1OC(=O)C2C3C=CC(C3)C12 (stereo not given),inactive,
COCCOc1cc2cc(C(=O)NC3CCN(C(C)C)CC3)n(CC(=O)Nc3ccc(Cl)cn3)c2cn1,,59.3 µM (active)
